Rows were chosen to be rich in hits. Some 7.4% of all compounds tested hit in one or more screens of this group.
M1 antag = M1 muscarinic receptor (rat) antagonism. P08482. CHO-M1 cells, Fluo-4 calcium, ACh EC80 antagonist mode; active compounds read low. B-score at 10 µM. 64,000 compounds, 3.4% hits. AID 628;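 active means calcium fluorescence response, raw or row-and-column corrected B-score, differing from the plate sample mean either way at a set confidence level, mostly lower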
M1 agonist = activates the M1 muscarinic receptor. B-score at 10 µM. 64,000 compounds, 3% hits. CHO-M1 cells, Fluo-4 calcium fluorescence, agonist mode; active compounds read high. AID 626;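 active means fluorescence rise, raw or as B-score row- and column-corrected plate score, outside the 99.7% band of its plate's samples, either direction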
hDAT+cocaine = changed human dopamine transporter uptake under cocaine IC80; Q01959; LLC-PK1 hDAT cells, [14C]-dopamine uptake with cocaine IC80; actives deviate in either direction; B-score at 10 µM; 110,000 compounds, 1.3% hits;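 active means Z score or B-score, a plate-position-corrected score, falls beyond the plate's 99.7% confidence bounds, in either direction; inactive means both scores lie inside the 99.7% bounds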;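 further: scored against the spread of the other compound wells on the same plate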
FXIa mix inh = blocks human factor XIa in pooled compound mixtures; P03951; 62,000 compounds, 0.19% hits; purified FXIa, fluorogenic substrate; AID 680; inhibition, % at 5 µM;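 further: each value is inhibition by a whole ten-compound pool holding the compound; 0% = enzyme with no mixture and 100% = wells lacking enzyme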
FXIIa mix inh = inhibitors of human coagulation factor XIIa, pooled mixtures | purified FXIIa, fluorogenic substrate | inhibition, % at 5 µM | 62,000 compounds, 0.2% hits | AID 684;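 further: 0% = enzyme without compound and 100% = no enzyme blank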
D1 mod = allosterically modulates the human D1 dopamine receptor. P21728. HEK293 D1, CRE-luciferase, dopamine EC30 potentiation; actives deviate in either direction. B-score at 10 µM. 58,000 compounds, 5.9% hits. AID 641;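 active means luminescence count or its row- and column-corrected plate score outside the 99.7% band of the plate's sample wells, on either side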
Target sequence (P21728 whole entry, looked up): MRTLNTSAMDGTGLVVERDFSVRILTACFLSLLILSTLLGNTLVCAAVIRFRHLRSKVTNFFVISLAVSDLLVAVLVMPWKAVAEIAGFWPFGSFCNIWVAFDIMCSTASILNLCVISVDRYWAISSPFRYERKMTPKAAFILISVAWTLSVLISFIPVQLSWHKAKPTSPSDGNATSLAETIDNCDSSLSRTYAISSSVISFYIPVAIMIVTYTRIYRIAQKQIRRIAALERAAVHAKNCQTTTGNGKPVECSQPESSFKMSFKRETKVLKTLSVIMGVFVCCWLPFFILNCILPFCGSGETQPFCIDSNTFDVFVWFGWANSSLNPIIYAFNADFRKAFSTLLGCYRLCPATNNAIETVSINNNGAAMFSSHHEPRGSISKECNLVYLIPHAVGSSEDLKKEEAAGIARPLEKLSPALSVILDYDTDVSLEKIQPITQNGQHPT
M1 antag conf = M1 muscarinic receptor (rat) antagonism, confirmed; shares compounds with M1 antag; 1,700 compounds, 43% hits; CHO-M1 cells, Fluo-4 calcium, ACh EC80 antagonism; active compounds read low; calcium response (max-min fluorescence) at 10 µM;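 active means calcium response below the same-plate mean of wells given acetylcholine alone at its 80%-effect dose, minus 3 SD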;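 further: raw fluorescence intensity difference in arbitrary instrument units and not normalized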
mGluR4 antag = acts on human mGluR4 in M1 antagonist selectivity test; shares compounds with M1 antag; CHO-mGluR4 calcium flux, Fluo-4 fluorescence, glutamate EC80; active compounds read low; fluorescence response (max-min) at 10 µM; 1,700 compounds, 0.9% hits; AID 678;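 active means fluorescence response below the plate's average for near-maximal glutamate wells, less 3 SD of those wells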;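 further: raw unnormalized fluorescence span taken in the window right after glutamate addition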
Numbers without * were called inactive; · = no result given. Unless noted, no stated cut-off is given here; in the data, active means inhibition above about 20% (passing the limit was not always enough); inactive means the rest.

SMILES	M1 antag	M1 agonist	hDAT+cocaine	FXIa mix inh	FXIIa mix inh	D1 mod	M1 antag conf	mGluR4 antag
O=C(CCN1CCC(c2ccccc2)C1)c1cccs1 (configuration not stated)	-5.1*	0.01	-0.022	9	2	-4.7*	514	191
Cc1ccc2[nH]c3c(c2c1)CN(C(=O)CN1CCSCC1)CC3	-3.1*	1.4	0.23	-12	3	-0.36	476	223
Cc1cc(C)c2cc(CN(CC3CCCO3)C(=O)NC3CCCCC3)c(=O)[nH]c2c1 (configuration not stated)	-3.4*	0.038	·	11	5	2.3	469	247
CC(=O)c1nn(-c2ccc(Br)cc2)cc1C(=O)c1ccco1	·	·	0.71	·	·	·	·	·
Cc1oc2c(c1C(=O)NCc1ccccc1)CCCC2	-3.7*	0.37	-0.011	-6	4	·	643	188
O=C(CCCn1c(=O)oc2ccccc21)N1CCc2ccccc2C1	0.33	1.3	1.4	5	20	1	·	·
Cc1cc(C)c2c(c1)-c1c(ssc1=S)C(C)(C)N2C(=O)CSc1nncn1C	0.087	-0.19	0.36	14	-5	0.25	·	·
CN(C1CCCCC1)S(=O)(=O)c1ccc(S(=O)(=O)N2CCCC2)cc1	-3.3*	0.3	-1.4	-19	-4	-0.53	327*	236
O=C(CN1C(=O)S/C(=C/c2cccs2)C1=O)N1CCOCC1	·	·	-0.79	·	·	·	·	·
CCOC(=O)C1CCCN(C2CC(=O)N(c3ccc(C)c(C)c3)C2=O)C1 (configuration not stated)	0.22	1.2	-0.027	34	-5	1.2	·	·
c1ccc(OCCCCN2CCOCC2)cc1	·	·	-0.45	·	·	·	·	·
O=C(c1coc2ccccc2c1=O)N1CCN(c2cccc(C(F)(F)F)c2)CC1	-8.7*	0.31	·	28	7	0.93	178*	256
Cn1c(=O)cc(NCc2ccccc2)[nH]c1=O	-0.16	-0.62	0.68	·	·	·	·	·
COC(=O)c1oc2c(c1C)C1(CCC2)SCCS1	-6.8*	1.2	0.73	-2	2	1.8	259*	183
C#CCNC(=O)C1=C[C@@H](c2coc3ccccc3c2=O)[C@H](CCCO)[C@@H](OCC)O1	·	·	0.34	·	·	·	·	·
COC(=O)CC1Oc2ccccc2N(Cc2ccccc2)C1=O (configuration not stated)	-2.4*	-0.054	-0.16	4	-3	3.5	669	243
COC(=O)c1ccccc1NC(=O)CN1CCC(n2nnc3cc(F)ccc32)CC1	-4.6*	0.098	-0.12	1	-3	·	594	232
COc1ccc(-c2nn3c(-c4ccncc4)nnc3s2)cc1OC	0.48	0.8	·	2	-6	1	·	·
CN(C)CCNc1c2c(c(C#N)c3nc4ccccc4n13)CCCC2	-4.7*	0.2	0.022	10	4	0.54	377*	245
CCN1CCN(c2ccc(NC(=O)COc3ccccc3Cl)cc2)CC1	-9*	0.0017	-0.38	-2	-1	-5*	322*	168
Cc1c(Cl)cccc1NC(=O)c1ccc(-n2ccnc2)nc1	·	·	0.96	·	·	·	·	·
COc1cc(C(=O)N(Cc2ccccn2)CC2CCCO2)cc(OC)c1OC (configuration not stated)	0.71	-0.56	0.61	9	-17	1.8	·	·
c1ccc(-c2ccccn2)nc1	·	·	-0.17	·	·	·	·	·
COc1ccc(C(=O)N2CCN(C(=O)Cc3ccccc3)CC2)cc1OC	-3.7*	-0.56	0.038	-1	4	-0.0051	519	181
COc1ccc(CCN2C(=O)CC(Sc3ncccc3C(=O)O)C2=O)cc1OC (configuration not stated)	-2.4*	0.37	-0.085	-7	6	0.23	716	180
SMILES	M1 antag	M1 agonist	hDAT+cocaine	FXIa mix inh	FXIIa mix inh	D1 mod	M1 antag conf	mGluR4 antag
O=C(NC1CCCC1)C1c2ccccc2C(=O)N1C1CCCCC1 (configuration not stated)	0.37	0.5	-1.4	1	-5	0.1	·	·
CC(CN1CCOCC1)C(=O)O (configuration not stated)	·	·	0.032	2	4	·	·	·
CCCCOc1cccc(C(=O)Nc2ccc(N3CCN(CC)CC3)cc2)c1	-16*	0.12	0.66	-34	1	-3.6*	36*	254
COCCCn1nnnc1SCC(=O)Nc1nc(C)c(C)s1	-0.011	-0.73	0.1	0	10	0.33	·	·
Cc1c(Cl)cccc1N1C(=O)C2ON(c3ccccc3)C(c3cccnc3)C2C1=O (configuration not stated)	-2.1*	0.32	0.32	·	·	·	652	250
COc1cc(-c2cc(OC)c3c(C)oc(C)c3c(=O)c2)ccc1O	0.015	-1.2	0.86	3	-23	2.5	·	·
COc1ccc(-c2cc(C(F)(F)F)nc(SCC(=O)Nc3sc4c(c3C#N)CCC4)n2)cc1	·	·	-0.1	·	·	·	·	·
CN1CCN(CC(=O)Nc2nc(-c3ccccc3)cs2)CC1	-2.4	-0.3	·	·	·	·	·	·
COCCn1c(SCC(=O)Nc2ccc(S(=O)(=O)N3CCOCC3)cc2)nc2ccccc21	-7.6*	-0.34	0.11	9	0	-0.19	348*	270
CCOC(=O)c1ccc2c(c1)nc(C1CCN(S(=O)(=O)c3cccs3)CC1)n2CC	-2.9*	1.8	0.49	7	1	-0.2	474*	210
CCN1CCN(CCCOc2ccc(-c3ccccc3)cc2)CC1	-3.5*	-0.72	0.58	1	7	-0.27	197*	256
Cc1nc2sccn2c(=O)c1CCN1CCC(=C(c2ccc(F)cc2)c2ccc(F)cc2)CC1	-5.1*	-0.015	-1.9	-2	-66	-2.9	324*	292
S=C(NCC1CCCO1)n1nnc2ccccc21 (configuration not stated)	0.35	-0.25	0.92	7	3	-0.74	·	·
COC(=O)c1nn(-c2ccccc2)c(-c2ccccc2)c1C(=O)c1ccccc1	·	·	-1.4	·	·	·	·	·
Cc1cc(C)c(C#N)c(SCC(=O)N2CCN(Cc3ccccc3)CC2)n1	0.059	0.076	1.2	·	·	0.17	·	·
COc1ccc(-c2cc(C(F)(F)F)n3nc(N)nc3n2)cc1	·	·	-0.014	·	·	·	·	·
CCCCC(CCC(=O)Nc1ccccc1C(=O)OCC)C(=O)O (configuration not stated)	-4.3*	1.5	0.8	5	0	-0.036	685	251
O=C(CSc1nnc(CNc2ccccc2)o1)N1CCc2ccccc21	-0.36	0.36	-0.2	7	0	0.13	·	·
Cn1c(=O)c2c(nc(N3CCNCC3)n2Cc2cccc3ccccc23)n(C)c1=O	0.15	-0.95	-0.017	6	16	0.21	·	·
OC(CCN1CCCCC1)(c1ccccc1)c1ccccc1	-12*	1.9	-0.03	4	-9	-0.43	23*	244
CC1CCCN(Cc2nc3c(c(=O)n(C)c(=O)n3C)n2Cc2c(F)cccc2Cl)C1 (configuration not stated)	-1*	0.58	-0.071	7	-2	0.24	653	200
O=C(COC(=O)c1cncc(Br)c1)NCc1ccco1	0.83	-0.078	-0.22	4	14	·	·	·
